PAFAH1B2 FP inh = PAFAH1B2 enzyme inhibitors, primary screen, biochemical, fluorescence polarization, human. Platelet-activating factor acetylhydrolase IB subunit alpha2 (Homo sapiens), P68402. recombinant PAFAH1B2, FP-rhodamine activity probe. inhibition, % at 3.39 µM. actives 1.2% (n = 340,000). AID 492953, 2010;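 active = inhibition above the mean of all tested compounds plus 3 SD, cut at about 24% in these data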;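 also: 0% = enzyme with DMSO and 100% = wells lacking PAFAH1B2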
Target sequence (P68402 whole entry, looked up): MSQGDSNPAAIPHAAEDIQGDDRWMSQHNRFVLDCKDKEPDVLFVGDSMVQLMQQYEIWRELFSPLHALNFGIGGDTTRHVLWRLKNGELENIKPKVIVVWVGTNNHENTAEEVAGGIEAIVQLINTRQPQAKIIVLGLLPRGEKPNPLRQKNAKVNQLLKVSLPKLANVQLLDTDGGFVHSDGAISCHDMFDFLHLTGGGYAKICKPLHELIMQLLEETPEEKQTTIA
PAFAH1B3 inh = PAFAH1B3 enzyme inhibitors, primary screen, biochemical, fluorescence polarization, human. Platelet-activating factor acetylhydrolase IB subunit alpha1 (Homo sapiens), Q15102. recombinant PAFAH1B3, FP-rhodamine probe. actives 0.28% (n = 340,000). inhibition, % at 3.39 µM;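 active = inhibition above the screen-wide average of all tested compounds plus 3 SD, cut at about 25% in these data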;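 also: 0% = enzyme with DMSO only and 100% = wells lacking PAFAH1B3 protein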
PME-1 inh = PME-1 inhibitors via competitive probe labeling, primary screen, biochemical, fluorescence polarization, FP-Rh probe, HTS; recombinant PME-1; actives 0.53% (n = 320,000); Protein phosphatase methylesterase 1 (Homo sapiens), Q9Y570; AID 2130, 2009; inhibition, % at 5.9 µM;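 active = inhibition above the campaign mean of all compounds plus 3 SD, cut at about 26% in these data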;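 also: competitive labeling of PME-1 active site by serine hydrolase directed probe; 0% = PME-1 with DMSO and 100% = wells lacking PME-1 enzyme; inhibitors block probe labeling so polarization falls and inhibition rises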
Target sequence (Q9Y570 whole entry, looked up): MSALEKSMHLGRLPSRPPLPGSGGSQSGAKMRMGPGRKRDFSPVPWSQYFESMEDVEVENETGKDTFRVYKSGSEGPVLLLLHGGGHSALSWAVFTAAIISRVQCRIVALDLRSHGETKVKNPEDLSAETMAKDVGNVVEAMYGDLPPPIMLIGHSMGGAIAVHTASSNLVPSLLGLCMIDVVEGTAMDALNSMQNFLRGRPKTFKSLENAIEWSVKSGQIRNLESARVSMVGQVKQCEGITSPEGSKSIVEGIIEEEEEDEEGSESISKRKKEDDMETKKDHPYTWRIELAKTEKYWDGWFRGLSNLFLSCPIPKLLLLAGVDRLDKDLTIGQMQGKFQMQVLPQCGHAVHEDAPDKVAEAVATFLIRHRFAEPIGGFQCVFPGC
Fam108B counter = mouse Fam108B serine hydrolase inhibitors, primary screen, counter-screen for RBBP9 inhibitor project, biochemical, fluorescence polarization; actives 0.33% (n = 300,000); recombinant Fam108B, FP-Rh probe fluorescence polarization; inhibition, % at 9.51 µM;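 active = inhibition above the screen mean inhibition plus 3 SD, computed separately per campaign, cut at about 18% in these data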;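 also: inhibitors lower polarization as less probe binds the enzyme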
PAFAH2 inh = PAFAH2 enzyme inhibitors, primary screen, biochemical, fluorescence polarization, human | AID 492956, 2010 | inhibition, % at 3.39 µM | recombinant PAFAH2, FP-rhodamine activity probe | actives 0.99% (n = 340,000);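 active = inhibition above the mean over all tested compounds plus 3 SD, cut at about 30% in these data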;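 also: inhibitors block probe labeling of enzyme so polarization drops; 0% = enzyme with DMSO and 100% = wells lacking PAFAH2 protein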
pPAFAH FP inh = pPAFAH enzyme inhibitors, primary screen, biochemical, fluorescence polarization, human | Platelet-activating factor acetylhydrolase (Homo sapiens), Q13093 | recombinant pPAFAH, FP-rhodamine probe fluorescence polarization | inhibition, % at 3.39 µM | actives 1.5% (n = 330,000) | AID 463082, 2010;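 active = inhibition above the mean inhibition across the screen plus 3 SD, cut at about 25% in these data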;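 also: inhibitors block binding of the rhodamine activity-based probe so polarization drops; 0% = enzyme with DMSO and 100% = wells lacking pPAFAH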
* hit, by the source's call; . = no result given. In the library only some 2.9% were active in any assay of this set; here they are far more common.

SMILES	PAFAH1B2 FP inh	PAFAH1B3 inh	PME-1 inh	Fam108B counter	PAFAH2 inh	pPAFAH FP inh
Cc1ccc(CNC(=O)CO/N=C/c2ccc(C(C)(C)C)cc2)cc1	29*	3	-5	-1	-6	7
CC(Oc1ccc2c(-c3ccccc3)cc(=O)oc2c1)C(=O)N[C@H](Cc1c[nH]c2ccccc12)C(=O)O (stereo not given in full)	76*	10	4	-4	15	9
CS(=O)(=O)c1nc(S(=O)(=O)c2ccc(Cl)cc2)c(N2CCN(CCO)CC2)s1	2	8	-2	1	3	5
O=C(C1CCCCCC1)N1CC[C@@H](N2CCC(O)CC2)[C@H](O)C1	4	-2	-5	-1	0	-3
CC(=O)c1cccc(Nc2nc(-c3ccccc3)nc3ccccc23)c1	-4	10	0	3	-2	-4
CCCCN(C(=O)c1c(C)[nH]c(C(=O)OCC)c1C)c1ccccc1	28*	-3	7	3	9	2
CCCCN(C(=O)c1cc(=O)[nH]c2ccccc12)c1c(N)n(CCCC)c(=O)[nH]c1=O	-1	11	1	2	-1	-2
Cc1ccc(Nc2cc(C)nn2-c2nc(C)cc(=O)[nH]2)cc1	-2	3	5	6	4	30*
CCOC(=O)/C=C/C(=O)Nc1cc(S(=O)(=O)Nc2ccc(OC)cc2)ccc1N1CCOCC1	1	2	.	.	6	.
N#Cc1ccc(OCC(=O)OCCCOC(=O)COc2ccc(C#N)cc2)cc1	18	5	-2	-1	4	32*
CCc1n[nH]c(=S)n1/N=C/c1ccc(N(C)c2ccccc2)cc1	-6	11	14	5	-1	26*
COc1ccc2ccccc2c1/C=N/NC(=S)Nc1cc(S(=O)(=O)N2CCOCC2)ccc1N1CCOCC1	-2	-2	-3	-4	-7	7
Cc1cc(C)n(-c2ccc(C(=O)OCC(=O)NCc3ccc(F)cc3)cc2)n1	6	3	-5	-3	25	28*
CCOC(=O)c1cc(-c2ccccc2C)n(CC2CC(c3cccc([N+](=O)[O-])c3)=NO2)n1 (stereo not given)	-2	2	13	0	8	13
O=C(NC(n1ccc(=O)[nH]c1=O)C(Cl)(Cl)Cl)C12CC3CC(CC(C3)C1)C2 (stereo not given)	27*	6	0	-3	-4	8
CCN(CC(=O)Nc1ccccc1OC)C(=O)CCOc1ccc(C(C)(C)C)cc1	30*	-2	5	0	4	8
NNC(=O)c1sc2nc(N3CCOCC3)c3c(c2c1N)CCCC3	.	.	21	6	.	15
CCCC(=O)NC(c1ccco1)c1cc([N+](=O)[O-])c2cccnc2c1O (stereo not given)	1	9	5	2	21	30*
O=S(=O)(Nc1ccc(S(=O)(=O)Nc2cccc3ccccc23)cc1)c1ccccc1	30*	-1	4	-3	8	33*
COc1ccc(NC(=O)C2(S(=O)(=O)c3ccc(C)cc3)CC2)cc1	4	-2	-2	-2	-2	2
Cc1ccc(S(=O)(=O)N2CC(O)C[C@H]2C(=O)OCC(=O)Nc2ccc(N3CCCCC3)cc2)cc1C (stereo not given in full)	1	3	5	8	9	25*
CCN(C(=O)c1cccc(S(=O)(=O)N(C)C)c1)C12CC3CC(CC(C3)C1)C2	11	0	2	-2	6	5
N#CC1(C#N)COC23CCCCC2C1(C#N)C(=N)O3 (stereo not given)	18	18	1	3	35*	9
Cc1cc(-c2csc(N)n2)c(C)n1C	7	6	-12	-3	6	16
O=S(=O)(Nc1cc(Sc2cccc3cccnc23)c(O)c2ccccc12)c1ccc(F)cc1	.	.	12	6	.	34*
SMILES	PAFAH1B2 FP inh	PAFAH1B3 inh	PME-1 inh	Fam108B counter	PAFAH2 inh	pPAFAH FP inh
Cc1ccc(C(C)C)c(OCC(=O)OCC(=O)NC2CCS(=O)(=O)C2)c1 (stereo not given)	3	-3	0	-1	3	-1
CCOC(=O)c1c(C)[nH]c(C(=O)OCc2ccccc2F)c1C	4	5	-3	0	5	29*
CC(C)CC(C(=O)Nc1oc(-c2ccco2)c(-c2ccco2)c1C#N)N1C(=O)c2ccccc2C1=O (stereo not given)	3	7	7	9	18	32*
O=C(NNC(=O)c1cc(Cl)ccc1O)c1ccc(NS(=O)(=O)c2cccs2)cc1	8	0	-5	7	0	12
COCCCNC(=O)c1cccc(S(=O)(=O)N2CC3(C)CC2CC(C)(C)C3)c1 (stereo not given)	14	4	2	-2	-5	2
Cc1ccc(C(=O)Oc2cc(C)[nH]c(=O)c2[N+](=O)[O-])cc1	1	6	-2	-2	3	29*
CCCCOC(=O)c1ccc(NC(=O)Nc2ccc(OC)c(OC)c2)cc1	2	15	40*	14	-24	22
CC1CC(C)CN(CC(O)COCc2ccccc2)C1 (stereo not given)	3	5	-9	-4	4	1
Cc1ccc(N=C2NC(=O)/C(=C/c3cccn3C)S2)c(C)c1	11	7	10	1	12	25*
CC(C)(C)OC(=O)NCCCC1=CC2=CC(=O)C(C)(OC(=O)c3ccc(Cl)nc3)C(=O)C2=CO1 (stereo not given)	.	.	25	7	.	40*
COc1ccc(OCc2cccc(C(=O)O)c2)cc1	25*	3	-6	-4	1	1
Clc1cccc(C2Nc3cccc4cccc(c34)N2)c1	2	17	1	18	-1	14
Cc1c(C)c2c(OCC(=O)N[C@@H](CC(C)C)C(=O)O)cc3c(c2oc1=O)CCC(C)(C)O3	44*	-3	.	.	75*	.
COc1cccc(NC(=O)COC(=O)C2=NN(c3ccccc3)C(=O)CC2)c1	5	6	.	.	24	17
COc1ccc(CCNCc2cc3ccc(C)cc3[nH]c2=O)cc1OC	2	1	-1	-3	-5	4
Cc1c(C)c2ccc(O)c(CN3CCCC3)c2oc1=O	2	1	-5	2	-1	1
COc1ccc(S(=O)(=O)Nc2ccc3c(c2)C(=O)N([C@H](C)CO)C[C@H](C)[C@@H](CN(C)S(C)(=O)=O)O3)cc1	21	-1	.	.	4	-3
CC(OC(=O)c1ccc(Cl)c([N+](=O)[O-])c1)C(=O)N1CCN(Cc2ccccc2)CC1 (stereo not given)	5	9	0	.	5	0
O=C(COc1coc(CN2CCc3ccccc3C2)cc1=O)Nc1cccc(Cl)c1	4	6	-9	2	17	18
CC(C)N(C(=O)Cn1c(-c2ccccc2Cl)nc2ccccc21)c1ccccc1	14	0	2	1	0	26*
O=C1/C(=C\c2ccc(O)cc2)SC(=S)N1c1cccnc1	-1	-2	-10	-7	-7	-9
